According to article PMC7862700, “An all-to-all approach to the identification of sequence-specific readers for epigenetic DNA modifications on cytosine”:

Assays:
Test in all cases: DAPPL (digital affinity profiling via proximity ligation, sequencing); 10 mM Tris-HCl pH 7.5, 50 mM NaCl, 1 mM DTT, 4% glycerol, room temperature, 30 min; GST-TFs on glutathione beads, 16-mer random dsDNA library, 0.1% formaldehyde crosslink after washing; high values mean tight binding
[1] = molecular target: T1, FEV (Homo sapiens, UniProt Q99581 1-238); conditions: protein: recombinant; tags: N-terminal GST; dsDNA, one strand shown
T1 sequence: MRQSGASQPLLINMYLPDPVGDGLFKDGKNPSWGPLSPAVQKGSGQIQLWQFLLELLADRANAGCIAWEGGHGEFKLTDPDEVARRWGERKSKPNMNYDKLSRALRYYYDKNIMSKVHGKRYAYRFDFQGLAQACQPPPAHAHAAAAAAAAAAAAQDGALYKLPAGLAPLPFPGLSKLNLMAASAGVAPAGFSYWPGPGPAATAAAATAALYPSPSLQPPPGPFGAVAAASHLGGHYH
How it was run: (§1)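 Each value of binding signal is a hexamer's read frequency for a factor divided by the same hexamer's frequency in the tag-only sample. Barcoded, bead-captured GST fusions of human transcription factors made in yeast were pooled with that sample and incubated with 200 nmole of a random double-stranded 16-mer DNA library in Tris/NaCl/DTT/glycerol buffer at room temperature for 30 min. Washing, 0.1% formaldehyde crosslinking, proximity ligation, PCR and Illumina NextSeq500 sequencing followed.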

[2] = molecular target: ETV5 (Homo sapiens, UniProt P41161 1-510); conditions: protein: recombinant; tags: N-terminal GST; dsDNA, one strand shown
Sequence of ETV5 (P41161 whole entry): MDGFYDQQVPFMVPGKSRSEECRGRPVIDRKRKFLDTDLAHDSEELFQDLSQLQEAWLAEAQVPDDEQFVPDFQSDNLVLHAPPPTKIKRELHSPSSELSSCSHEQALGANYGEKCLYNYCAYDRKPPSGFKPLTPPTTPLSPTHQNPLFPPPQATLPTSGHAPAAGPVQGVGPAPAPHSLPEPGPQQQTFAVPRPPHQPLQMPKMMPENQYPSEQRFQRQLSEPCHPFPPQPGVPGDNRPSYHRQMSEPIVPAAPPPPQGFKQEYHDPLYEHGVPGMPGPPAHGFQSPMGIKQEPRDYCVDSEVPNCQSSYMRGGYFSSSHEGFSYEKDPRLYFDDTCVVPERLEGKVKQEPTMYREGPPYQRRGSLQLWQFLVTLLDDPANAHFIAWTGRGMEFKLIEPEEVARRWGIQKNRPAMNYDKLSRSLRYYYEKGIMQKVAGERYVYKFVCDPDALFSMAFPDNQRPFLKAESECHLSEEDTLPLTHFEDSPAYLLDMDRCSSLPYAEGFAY
How it was run: as §1

[3] = molecular target: HSF1 (Homo sapiens, UniProt Q00613 1-529); conditions: protein: recombinant; tags: N-terminal GST; chain copies: 3; dsDNA, one strand shown
Sequence of HSF1 (Q00613 whole entry): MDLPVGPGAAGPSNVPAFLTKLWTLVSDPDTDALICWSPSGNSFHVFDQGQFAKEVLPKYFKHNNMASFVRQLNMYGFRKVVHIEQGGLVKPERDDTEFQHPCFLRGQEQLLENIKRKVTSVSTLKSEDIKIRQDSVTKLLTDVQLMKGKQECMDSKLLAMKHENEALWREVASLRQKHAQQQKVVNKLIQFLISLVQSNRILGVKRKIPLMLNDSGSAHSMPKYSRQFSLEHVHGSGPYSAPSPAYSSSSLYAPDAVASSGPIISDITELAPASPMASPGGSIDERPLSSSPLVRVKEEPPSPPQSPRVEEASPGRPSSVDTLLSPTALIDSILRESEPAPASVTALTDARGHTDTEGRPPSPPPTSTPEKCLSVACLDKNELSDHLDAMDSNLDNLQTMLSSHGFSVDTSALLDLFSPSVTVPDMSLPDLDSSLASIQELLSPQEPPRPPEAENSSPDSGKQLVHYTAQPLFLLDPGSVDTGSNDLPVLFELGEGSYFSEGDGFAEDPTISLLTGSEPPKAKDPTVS
How it was run: as §1

[4] = molecular target: T2, SPIC (Homo sapiens, UniProt Q8N5J4 1-248); conditions: protein: recombinant; tags: N-terminal GST; dsDNA, one strand shown
T2 sequence: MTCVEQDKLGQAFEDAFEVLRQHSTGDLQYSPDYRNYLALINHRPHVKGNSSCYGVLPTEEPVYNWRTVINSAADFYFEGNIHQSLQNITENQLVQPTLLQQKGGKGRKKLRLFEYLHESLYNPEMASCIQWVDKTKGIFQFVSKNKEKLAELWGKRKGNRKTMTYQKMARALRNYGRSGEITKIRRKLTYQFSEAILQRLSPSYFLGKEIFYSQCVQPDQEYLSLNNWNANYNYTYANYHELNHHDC
How it was run: as §1

[5] = molecular target: ELF4 (Homo sapiens, UniProt Q99607 1-663); conditions: protein: recombinant; tags: N-terminal GST; dsDNA, one strand shown
Sequence of ELF4 (Q99607 whole entry): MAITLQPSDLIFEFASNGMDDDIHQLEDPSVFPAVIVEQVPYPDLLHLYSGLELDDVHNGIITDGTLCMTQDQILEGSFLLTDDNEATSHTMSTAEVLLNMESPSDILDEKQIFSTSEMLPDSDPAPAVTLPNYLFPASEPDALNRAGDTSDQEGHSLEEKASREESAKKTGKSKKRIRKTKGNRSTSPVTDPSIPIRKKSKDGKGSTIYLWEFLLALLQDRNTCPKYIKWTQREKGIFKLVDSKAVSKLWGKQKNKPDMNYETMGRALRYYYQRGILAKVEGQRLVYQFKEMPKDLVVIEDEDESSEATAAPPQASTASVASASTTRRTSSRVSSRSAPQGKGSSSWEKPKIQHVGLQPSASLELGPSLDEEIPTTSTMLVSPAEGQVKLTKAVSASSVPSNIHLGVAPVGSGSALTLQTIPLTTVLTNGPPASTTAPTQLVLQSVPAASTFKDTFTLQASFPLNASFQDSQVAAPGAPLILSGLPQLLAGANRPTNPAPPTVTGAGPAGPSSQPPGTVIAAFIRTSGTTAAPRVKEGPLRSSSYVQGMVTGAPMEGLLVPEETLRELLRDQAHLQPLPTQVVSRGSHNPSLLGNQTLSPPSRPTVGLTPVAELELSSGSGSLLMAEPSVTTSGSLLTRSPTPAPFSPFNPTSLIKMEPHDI
How it was run: as §1

[6] = molecular target: T3, ELK4 (Homo sapiens, UniProt P28324-2 1-405); conditions: protein: recombinant; tags: N-terminal GST; dsDNA, one strand shown
T3 sequence: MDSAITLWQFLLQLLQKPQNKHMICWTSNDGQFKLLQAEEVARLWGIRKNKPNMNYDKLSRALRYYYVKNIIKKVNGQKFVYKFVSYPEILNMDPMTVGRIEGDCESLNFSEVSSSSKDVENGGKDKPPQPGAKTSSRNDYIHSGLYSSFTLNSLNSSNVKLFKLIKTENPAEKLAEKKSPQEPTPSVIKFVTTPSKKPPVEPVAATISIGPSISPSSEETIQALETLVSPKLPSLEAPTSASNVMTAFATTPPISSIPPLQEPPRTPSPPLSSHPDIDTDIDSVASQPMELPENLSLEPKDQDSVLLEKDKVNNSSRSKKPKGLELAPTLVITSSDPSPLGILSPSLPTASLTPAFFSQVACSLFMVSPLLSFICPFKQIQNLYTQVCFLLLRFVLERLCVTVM
How it was run: as §1

[7] = molecular target: T4, ETV2 (Homo sapiens, UniProt O00321 1-342); conditions: protein: recombinant; tags: N-terminal GST; dsDNA, one strand shown
T4 sequence: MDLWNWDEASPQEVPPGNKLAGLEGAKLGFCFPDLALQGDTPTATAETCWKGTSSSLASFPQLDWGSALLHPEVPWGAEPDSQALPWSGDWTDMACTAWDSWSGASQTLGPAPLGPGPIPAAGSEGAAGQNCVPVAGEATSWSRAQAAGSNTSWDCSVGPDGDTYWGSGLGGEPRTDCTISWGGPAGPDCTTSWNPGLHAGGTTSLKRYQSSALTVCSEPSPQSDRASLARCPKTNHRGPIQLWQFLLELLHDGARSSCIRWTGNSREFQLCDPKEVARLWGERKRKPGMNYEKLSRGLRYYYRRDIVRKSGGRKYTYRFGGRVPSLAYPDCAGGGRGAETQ
How it was run: as §1

[8] = molecular target: T5, ELF3 (Homo sapiens, UniProt P78545 1-371); conditions: protein: recombinant; tags: N-terminal GST; dsDNA, one strand shown
T5 sequence: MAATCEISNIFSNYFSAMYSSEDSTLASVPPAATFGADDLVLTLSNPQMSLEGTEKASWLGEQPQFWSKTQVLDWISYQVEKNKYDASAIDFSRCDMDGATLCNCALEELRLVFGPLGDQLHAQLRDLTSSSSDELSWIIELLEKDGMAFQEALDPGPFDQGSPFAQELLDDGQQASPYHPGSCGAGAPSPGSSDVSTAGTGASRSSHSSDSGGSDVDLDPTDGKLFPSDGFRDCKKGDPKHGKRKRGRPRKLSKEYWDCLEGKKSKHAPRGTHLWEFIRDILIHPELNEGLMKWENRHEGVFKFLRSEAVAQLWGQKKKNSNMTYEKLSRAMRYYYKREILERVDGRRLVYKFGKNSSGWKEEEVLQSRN
How it was run: as §1

[9] = molecular target: CRX (Homo sapiens, UniProt O43186 1-299); conditions: protein: recombinant; tags: N-terminal GST; dsDNA, one strand shown
Sequence of CRX (O43186 whole entry): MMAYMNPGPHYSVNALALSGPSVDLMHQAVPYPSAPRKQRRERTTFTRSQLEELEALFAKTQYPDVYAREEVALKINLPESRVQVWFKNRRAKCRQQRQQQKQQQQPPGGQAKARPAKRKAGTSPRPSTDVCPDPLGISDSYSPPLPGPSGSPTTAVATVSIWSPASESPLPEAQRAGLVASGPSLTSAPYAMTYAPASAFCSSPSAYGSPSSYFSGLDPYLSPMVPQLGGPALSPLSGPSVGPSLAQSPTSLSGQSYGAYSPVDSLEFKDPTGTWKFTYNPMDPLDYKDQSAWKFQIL
How it was run: as §1

[10] = molecular target: ETV1 (Homo sapiens, UniProt P50549 1-477); conditions: protein: recombinant; tags: N-terminal GST; dsDNA, one strand shown
Sequence of ETV1 (P50549 whole entry): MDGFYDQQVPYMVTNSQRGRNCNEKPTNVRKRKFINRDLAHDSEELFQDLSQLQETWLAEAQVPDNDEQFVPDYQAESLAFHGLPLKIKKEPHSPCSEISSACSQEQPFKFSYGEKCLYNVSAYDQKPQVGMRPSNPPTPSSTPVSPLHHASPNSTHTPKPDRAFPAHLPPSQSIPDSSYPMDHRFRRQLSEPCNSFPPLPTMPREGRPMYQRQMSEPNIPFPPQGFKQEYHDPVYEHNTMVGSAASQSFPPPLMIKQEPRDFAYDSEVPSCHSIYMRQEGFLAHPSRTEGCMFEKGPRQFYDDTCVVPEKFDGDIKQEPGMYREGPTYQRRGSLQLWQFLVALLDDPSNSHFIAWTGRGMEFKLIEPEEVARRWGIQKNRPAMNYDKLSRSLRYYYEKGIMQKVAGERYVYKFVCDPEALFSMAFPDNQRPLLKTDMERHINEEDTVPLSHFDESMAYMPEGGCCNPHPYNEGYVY
How it was run: as §1

Row | Sequence | binding signal [1] | binding signal [2] | binding signal [3] | binding signal [4] | binding signal [5] | binding signal [6] | binding signal [7] | binding signal [8] | binding signal [9] | binding signal [10]
1 | TATCCT | 1.94 fold enrichment (6-mer frequency, TF over GST control) | 1.95 fold enrichment (6-mer frequency, TF over GST control) | 1.72 fold enrichment (6-mer frequency, TF over GST control) | 1.87 fold enrichment (6-mer frequency, TF over GST control) | 1.65 fold enrichment (6-mer frequency, TF over GST control) | 1.83 fold enrichment (6-mer frequency, TF over GST control) | 1.93 fold enrichment (6-mer frequency, TF over GST control) | 1.59 fold enrichment (6-mer frequency, TF over GST control) | 2.28 fold enrichment (6-mer frequency, TF over GST control) | 1.72 fold enrichment (6-mer frequency, TF over GST control)
2 | TCCTAC | 1.4 fold enrichment (6-mer frequency, TF over GST control) | 1.51 fold enrichment (6-mer frequency, TF over GST control) | 1.21 fold enrichment (6-mer frequency, TF over GST control) | 1.54 fold enrichment (6-mer frequency, TF over GST control) | 1.41 fold enrichment (6-mer frequency, TF over GST control) | 1.29 fold enrichment (6-mer frequency, TF over GST control) | 1.59 fold enrichment (6-mer frequency, TF over GST control) | 1.16 fold enrichment (6-mer frequency, TF over GST control) | 1.31 fold enrichment (6-mer frequency, TF over GST control) | 1.39 fold enrichment (6-mer frequency, TF over GST control)
3 | ATACCC | 1.17 fold enrichment (6-mer frequency, TF over GST control) | 1.16 fold enrichment (6-mer frequency, TF over GST control) | 1 fold enrichment (6-mer frequency, TF over GST control) | 1.2 fold enrichment (6-mer frequency, TF over GST control) | 1.13 fold enrichment (6-mer frequency, TF over GST control) | 1.16 fold enrichment (6-mer frequency, TF over GST control) | 1.24 fold enrichment (6-mer frequency, TF over GST control) | 1.16 fold enrichment (6-mer frequency, TF over GST control) | 1.2 fold enrichment (6-mer frequency, TF over GST control) | 1.23 fold enrichment (6-mer frequency, TF over GST control)
4 | AATAAG | 1.26 fold enrichment (6-mer frequency, TF over GST control) | 1.25 fold enrichment (6-mer frequency, TF over GST control) | 1.52 fold enrichment (6-mer frequency, TF over GST control) | 1.3 fold enrichment (6-mer frequency, TF over GST control) | 1.26 fold enrichment (6-mer frequency, TF over GST control) | 1.2 fold enrichment (6-mer frequency, TF over GST control) | 1.19 fold enrichment (6-mer frequency, TF over GST control) | 1.29 fold enrichment (6-mer frequency, TF over GST control) | 1.98 fold enrichment (6-mer frequency, TF over GST control) | 1.26 fold enrichment (6-mer frequency, TF over GST control)
5 | GTCTCG | 1.3 fold enrichment (6-mer frequency, TF over GST control) | 1.25 fold enrichment (6-mer frequency, TF over GST control) | 1.55 fold enrichment (6-mer frequency, TF over GST control) | 1.21 fold enrichment (6-mer frequency, TF over GST control) | 1.43 fold enrichment (6-mer frequency, TF over GST control) | 1.3 fold enrichment (6-mer frequency, TF over GST control) | 1.03 fold enrichment (6-mer frequency, TF over GST control) | 1.35 fold enrichment (6-mer frequency, TF over GST control) | 1.06 fold enrichment (6-mer frequency, TF over GST control) | 1.35 fold enrichment (6-mer frequency, TF over GST control)
6 | CTCATT | 1.44 fold enrichment (6-mer frequency, TF over GST control) | 1.41 fold enrichment (6-mer frequency, TF over GST control) | 1.36 fold enrichment (6-mer frequency, TF over GST control) | 1.29 fold enrichment (6-mer frequency, TF over GST control) | 1.52 fold enrichment (6-mer frequency, TF over GST control) | 1.63 fold enrichment (6-mer frequency, TF over GST control) | 1.49 fold enrichment (6-mer frequency, TF over GST control) | 1.35 fold enrichment (6-mer frequency, TF over GST control) | 1.45 fold enrichment (6-mer frequency, TF over GST control) | 1.52 fold enrichment (6-mer frequency, TF over GST control)
7 | CTTCTG | 1.23 fold enrichment (6-mer frequency, TF over GST control) | 1.35 fold enrichment (6-mer frequency, TF over GST control) | 2.07 fold enrichment (6-mer frequency, TF over GST control) | 1.39 fold enrichment (6-mer frequency, TF over GST control) | 1.42 fold enrichment (6-mer frequency, TF over GST control) | 1.57 fold enrichment (6-mer frequency, TF over GST control) | 1.32 fold enrichment (6-mer frequency, TF over GST control) | 1.29 fold enrichment (6-mer frequency, TF over GST control) | 1.49 fold enrichment (6-mer frequency, TF over GST control) | 1.22 fold enrichment (6-mer frequency, TF over GST control)
